Measured values reported in PubChem BioAssay.
For some of these results: Measured potencies and affinities stand elsewhere. Activity calls are given as the source filed them. Unless noted, how the calls were made is not given here.

Tests used:
[1] = antimalarial activity against Dd2 strain (AID 2302;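 active means growth inhibition above 50% at the single 2 µM test dose, taken to imply half-maximal potency below 2 µM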;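 further: 0% = DMSO untreated growth and 100% = chloroquine plus artemisinin killed control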); settings: P. falciparum Dd2 in RBCs, LDH growth readout, 72 h; at 2 µM; stronger effect = higher value
[2] = HepG2 cytotoxicity, primary screen, cytotoxicity control for P. falciparum antimalarial project, cell-based, ATP luminescence (AID 2303;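 active means inhibition above 50%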;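 further: 0% = DMSO wells and 100% = digitonin-killed cells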); settings: HepG2 viability, 24-48 h, at 10 µM, stronger effect = higher value
[3] = target: L-lactate dehydrogenase (Plasmodium falciparum (isolate CDC / Honduras)) (UniProt Q27743); assay: PfLDH activity inhibition – cell lysate, 3D7 strain, counter-screen for P. falciparum growth inhibition project (AID 2304);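 further: 0% = vehicle and 100% = reference inhibitor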; settings: P. falciparum 3D7 crude extract, LDH APAD/NBT absorbance; at 2 µM; stronger effect = higher value
[4] = inhibition of 3D7 malaria parasite growth – strain 3D7 (AID 2306);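 further: 0% = DMSO wells and 100% = chloroquine plus artemisinin control wells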; settings: P. falciparum 3D7 erythrocytic growth, LDH absorbance, 72 h; at 2 µM; stronger effect = higher value
[5] = target: Calcium-dependent protein kinase 1 (Plasmodium falciparum (isolate 3D7)) (UniProt P62344); assay: PfCDPK1 kinase inhibitors, biochemical, TCAMS library (AID 1159585; cut-off not given, nearly all actives have IC50 up to about 0.98 µM;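 further: inhibitors leave more ATP so luminescence rises with inhibition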); settings: recombinant PfCDPK1, Kinase-Glo ATP depletion luminescence
[6] = target: Plasmodium falciparum protein kinase 6 (PK6, PF3D7_1337100) (UniProt Q8IDW1); assay: PfPK6 kinase inhibitors, biochemical, TCAMS library (AID 1159586); settings: recombinant PfPK6, Kinase-Glo ATP depletion luminescence
[7] = target: Protein kinase 7 (PK7), Plasmodium falciparum 3D7 (PF3D7_0213400) (UniProt Q7YTF7); assay: inhibition of Plasmodium PK7 catalytic activity – biochemical, TCAMS antimalarial set, Kinase-Glo luminescence (AID 1159587); settings: recombinant PfPK7, Kinase-Glo ATP depletion luminescence
[8] = target: Calcium-dependent protein kinase 4 (Plasmodium falciparum (isolate 3D7)) (UniProt Q8IBS5); assay: PfCDPK4 kinase inhibitors, biochemical, TCAMS library (AID 1159588; cut-off not given, nearly all actives have IC50 up to about 0.91 µM); settings: recombinant PfCDPK4, Kinase-Glo ATP depletion luminescence
Chain of Calcium-dependent protein kinase 4 (Plasmodium falciparum (isolate 3D7)) (Q8IBS5 whole entry, looked up): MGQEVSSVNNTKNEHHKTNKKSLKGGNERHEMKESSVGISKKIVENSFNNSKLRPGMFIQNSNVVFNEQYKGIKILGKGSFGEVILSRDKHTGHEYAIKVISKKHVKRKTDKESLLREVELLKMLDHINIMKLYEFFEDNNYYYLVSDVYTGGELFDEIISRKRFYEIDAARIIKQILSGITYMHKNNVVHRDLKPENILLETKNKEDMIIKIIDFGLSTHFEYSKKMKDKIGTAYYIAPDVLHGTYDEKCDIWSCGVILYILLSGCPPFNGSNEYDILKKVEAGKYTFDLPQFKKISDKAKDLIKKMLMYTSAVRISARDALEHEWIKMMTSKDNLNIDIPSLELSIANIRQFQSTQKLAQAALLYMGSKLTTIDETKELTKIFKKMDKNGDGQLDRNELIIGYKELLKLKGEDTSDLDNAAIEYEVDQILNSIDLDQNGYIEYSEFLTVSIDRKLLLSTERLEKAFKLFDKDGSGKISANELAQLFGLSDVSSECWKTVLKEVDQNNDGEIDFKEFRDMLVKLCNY

Chain of Protein kinase 7 (PK7), Plasmodium falciparum 3D7 (PF3D7_0213400) (Q7YTF7 1-343): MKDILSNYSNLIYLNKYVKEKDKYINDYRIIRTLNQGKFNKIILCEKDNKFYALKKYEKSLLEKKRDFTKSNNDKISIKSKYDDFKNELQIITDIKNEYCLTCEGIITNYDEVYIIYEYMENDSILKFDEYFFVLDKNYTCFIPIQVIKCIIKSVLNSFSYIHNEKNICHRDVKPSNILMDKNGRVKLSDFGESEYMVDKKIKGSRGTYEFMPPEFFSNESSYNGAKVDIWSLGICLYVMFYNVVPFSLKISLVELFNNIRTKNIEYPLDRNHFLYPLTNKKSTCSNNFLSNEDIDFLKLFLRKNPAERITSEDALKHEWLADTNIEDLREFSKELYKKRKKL
Chain of Calcium-dependent protein kinase 1 (Plasmodium falciparum (isolate 3D7)) (P62344 whole entry, looked up): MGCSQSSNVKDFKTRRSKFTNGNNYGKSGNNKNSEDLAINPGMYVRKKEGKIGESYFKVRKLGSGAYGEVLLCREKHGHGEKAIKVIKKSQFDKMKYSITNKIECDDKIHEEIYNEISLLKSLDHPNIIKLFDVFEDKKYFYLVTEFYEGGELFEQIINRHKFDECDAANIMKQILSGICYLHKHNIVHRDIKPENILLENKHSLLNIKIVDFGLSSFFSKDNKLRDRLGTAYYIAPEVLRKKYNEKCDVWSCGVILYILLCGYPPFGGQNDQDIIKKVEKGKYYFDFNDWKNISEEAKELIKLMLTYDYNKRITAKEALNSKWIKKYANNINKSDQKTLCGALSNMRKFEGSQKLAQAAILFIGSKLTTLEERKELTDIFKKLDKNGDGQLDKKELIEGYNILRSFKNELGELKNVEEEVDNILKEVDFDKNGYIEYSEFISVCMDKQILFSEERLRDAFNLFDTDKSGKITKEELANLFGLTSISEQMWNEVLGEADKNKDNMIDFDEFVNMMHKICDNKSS
Chain of L-lactate dehydrogenase (Plasmodium falciparum (isolate CDC / Honduras)) (Q27743 whole entry, looked up): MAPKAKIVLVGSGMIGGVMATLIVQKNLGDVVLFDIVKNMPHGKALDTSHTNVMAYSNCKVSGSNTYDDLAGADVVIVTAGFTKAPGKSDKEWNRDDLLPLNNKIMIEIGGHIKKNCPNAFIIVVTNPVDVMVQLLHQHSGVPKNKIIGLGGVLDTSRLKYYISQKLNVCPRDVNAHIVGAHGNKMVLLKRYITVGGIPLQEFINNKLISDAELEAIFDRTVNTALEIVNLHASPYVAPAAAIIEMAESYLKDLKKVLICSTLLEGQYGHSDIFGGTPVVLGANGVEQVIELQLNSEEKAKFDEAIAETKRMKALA
Chain of Plasmodium falciparum protein kinase 6 (PK6, PF3D7_1337100) (Q8IDW1 1-305): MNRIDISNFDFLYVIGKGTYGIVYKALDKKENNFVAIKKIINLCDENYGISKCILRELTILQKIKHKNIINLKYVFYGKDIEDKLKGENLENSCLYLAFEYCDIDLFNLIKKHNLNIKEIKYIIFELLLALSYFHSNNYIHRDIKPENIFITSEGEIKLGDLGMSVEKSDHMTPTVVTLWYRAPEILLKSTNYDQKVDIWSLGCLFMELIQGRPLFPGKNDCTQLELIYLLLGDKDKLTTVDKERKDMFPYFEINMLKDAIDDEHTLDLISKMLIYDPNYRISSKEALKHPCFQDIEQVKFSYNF

Oc1ccc(CCNCCCCCCNCCc2ccc(Cl)c(Cl)c2)cc1O
inactive: growth inhibition [1] 2% | inhibition [2] 21% | inhibition [3] -1% | outcome [5] | outcome [6] | outcome [7] | outcome [8]
active: growth inhibition [4] 101%

O=C(Nc1ccc(-c2nc3ccccc3[nH]2)cc1)c1ccc(N2CCCC2)c([N+](=O)[O-])c1
inactive: inhibition [2] 43% | inhibition [3] -1% | outcome [5] | outcome [6] | outcome [7] | outcome [8]
active: growth inhibition [1] 95% | growth inhibition [4] 100%

Cc1sc(NC(=O)c2ccc([N+](=O)[O-])cc2Cl)c(C(N)=O)c1C
inactive: growth inhibition [1] 2% | inhibition [2] 2% | inhibition [3] 1% | outcome [5] | outcome [6] | outcome [7] | outcome [8]
active: growth inhibition [4] 94%

CC(C)C[C@H](NC(=O)c1ccc(OCCN2CCOCC2)cc1)C(=O)N[C@H](/C=N/N1CC(=O)NC1=O)CCc1ccccc1
inactive: inhibition [2] 10% | inhibition [3] 0% | outcome [5] | outcome [6] | outcome [7] | outcome [8]
active: growth inhibition [1] 67% | growth inhibition [4] 88%

CCOc1ccc2nc(NC(=O)c3csnn3)sc2c1
active: growth inhibition [1] 98% | growth inhibition [4] 100%
inactive: inhibition [2] 6% | inhibition [3] 1% | outcome [5] | outcome [6] | outcome [7] | outcome [8]

N#Cc1cccc(CN2CCCN(Cc3cccc(C(=O)Nc4ccc(Cl)cc4)c3)CC2)c1
inactive: growth inhibition [1] 9% | inhibition [2] 46% | inhibition [3] 1% | outcome [5] | outcome [6] | outcome [7] | outcome [8]
active: growth inhibition [4] 82%

COC(=O)c1ccc2nc(-c3ccc(/C=C/C(=O)NCc4ccc(Cl)c(Cl)c4)cc3)[nH]c2c1
inactive: growth inhibition [1] 3% | inhibition [2] 13% | inhibition [3] -3% | outcome [5] | outcome [6] | outcome [7] | outcome [8]
active: growth inhibition [4] 81%

CCCCCCCN1CC[C@H](CC(=O)Nc2ccnc3ccc(OC)cc23)[C@@H](CC)C1
active: growth inhibition [1] 75% | growth inhibition [4] 101%
inactive: inhibition [2] 14% | inhibition [3] -4% | outcome [5] | outcome [6] | outcome [7] | outcome [8]

CC1(C)N=C(N)N=C(N)N1c1cccc(C(F)(F)F)c1
inactive: inhibition [3] 0% | outcome [5] | outcome [6] | outcome [7] | outcome [8]
active: growth inhibition [1] 68% | inhibition [2] 60% | growth inhibition [4] 95%

O=C(NCCc1ccccc1)N(Cc1ccccc1-c1cccc(CNC2CCCC2)c1)C1CCN(Cc2ccccc2)CC1
active: growth inhibition [1] 87% | growth inhibition [4] 95%
inactive: inhibition [2] 31% | inhibition [3] 5% | outcome [5] | outcome [6] | outcome [7] | outcome [8]

Cc1cccc(CN2CCC(C(=O)Nc3ccc(-c4nc5ccccc5[nH]4)cc3)CC2)n1
active: growth inhibition [4] 96%
inactive: growth inhibition [1] 3% | inhibition [2] -9% | inhibition [3] 6% | outcome [5] | outcome [6] | outcome [7] | outcome [8]

CO/C(=C\C=C/c1cc2cc(Cl)c(Cl)cc2[nH]1)C(=O)NC1CC(C)(C)N(C)C(C)(C)C1
active: inhibition [2] 65% | growth inhibition [4] 93%
inactive: growth inhibition [1] 34% | inhibition [3] -1% | outcome [5] | outcome [6] | outcome [7] | outcome [8]

O=C(C=Cc1cccc(F)c1)NC1CCC(CCN2CCc3ccc(-c4cnccn4)cc3CC2)CC1 (stereo unspecified)
inactive: inhibition [3] -1% | outcome [5] | outcome [6] | outcome [7] | outcome [8]
active: growth inhibition [1] 67% | inhibition [2] 51% | growth inhibition [4] 100%

CCOC(=O)NCC(=O)Nc1cccc(-c2cccc(-c3nc4ccc(C(F)(F)F)cc4[nH]3)c2)c1
inactive: growth inhibition [1] 34% | inhibition [3] -2% | outcome [5] | outcome [6] | outcome [7] | outcome [8]
active: inhibition [2] 59% | growth inhibition [4] 91%

CCc1c(C(=O)NC2CCC(N3CCC(c4ccccc4C)CC3)CC2)[nH]c2ccc(Br)cc12 (stereo unspecified)
inactive: inhibition [3] -5% | outcome [5] | outcome [6] | outcome [7] | outcome [8]
active: growth inhibition [1] 99% | inhibition [2] 81% | growth inhibition [4] 101%

O=S(=O)(NCCN1CCCC1)c1cccc(-c2cccc(CNCc3ccsc3)c2)c1
inactive: inhibition [3] 6% | outcome [5] | outcome [6] | outcome [7] | outcome [8]
active: growth inhibition [1] 55% | inhibition [2] 69% | growth inhibition [4] 101%

CN(C)C(=O)CN1CCN(c2ncnc(N3CCc4c([nH]c5ccccc45)[C@@H]3c3ccc4c(c3)CCO4)n2)CC1
inactive: inhibition [2] 12% | inhibition [3] -1% | outcome [5] | outcome [6] | outcome [7] | outcome [8]
active: growth inhibition [1] 98% | growth inhibition [4] 99%

CC1CCC(C[C@@H](C(=O)N[C@H](C(=O)Nc2nccs2)[C@@H](C)O)[C@H](CCC(F)(F)F)N(O)C=O)CC1 (stereo partly specified)
inactive: inhibition [2] -8% | inhibition [3] 3% | outcome [5] | outcome [6] | outcome [7] | outcome [8]
active: growth inhibition [1] 94% | growth inhibition [4] 95%

COc1ccc(-c2cc(C(F)(F)F)n3ncc(C(=O)Nc4cc(C)ccc4O)c3n2)cc1OC
active: growth inhibition [1] 100% | growth inhibition [4] 100%
inactive: inhibition [2] 2% | inhibition [3] 0% | outcome [5] | outcome [6] | outcome [7] | outcome [8]

CCN(CC)CCN(Cc1ccc(-c2ccc(C(F)(F)F)cc2)cc1)C(=O)Cn1c(CCc2ccc(F)c(F)c2F)nc(=O)c2ccc(F)cc21
inactive: growth inhibition [1] 46% | inhibition [2] 19% | inhibition [3] -1% | outcome [5] | outcome [6] | outcome [7] | outcome [8]
active: growth inhibition [4] 98%

COc1ccc(Cl)cc1N1CCN(CCCNC(=O)c2ccc(-c3nc4ccncc4[nH]3)c(Br)c2)CC1
active: growth inhibition [4] 86%
inactive: growth inhibition [1] 15% | inhibition [2] 5% | inhibition [3] 4% | outcome [5] | outcome [6] | outcome [7] | outcome [8]

Cc1cccc(CN2CCC(CNC(=O)c3cc4c(-c5ccccc5F)nn(C)c4s3)CC2)c1
active: growth inhibition [4] 85%
inactive: growth inhibition [1] 15% | inhibition [2] 18% | inhibition [3] -4% | outcome [5] | outcome [6] | outcome [7] | outcome [8]

CC(=O)c1cc(N2CCCC2)ccc1N
inactive: inhibition [2] 1% | inhibition [3] -2% | outcome [5] | outcome [6] | outcome [7] | outcome [8]
active: growth inhibition [1] 97% | growth inhibition [4] 97%

CCc1ccc(NC(=O)C=NN=C(N)N)cc1
inactive: growth inhibition [1] 3% | inhibition [2] 13% | inhibition [3] -2% | outcome [5] | outcome [6] | outcome [7] | outcome [8]
active: growth inhibition [4] 100%

Cc1c(F)cc(C(=O)NC2CC2)cc1-c1ccc2c(cnn2S(=O)(=O)c2ccc(F)c(F)c2)c1
inactive: inhibition [2] 49% | inhibition [3] -2% | outcome [5] | outcome [6] | outcome [7] | outcome [8]
active: growth inhibition [1] 76% | growth inhibition [4] 91%

N#Cc1ccc2c(c1)CCN(CCC1CCC(NC(=O)c3ccc(-c4ccccn4)s3)CC1)CC2 (stereo unspecified)
active: growth inhibition [4] 92%
inactive: growth inhibition [1] 9% | inhibition [2] 16% | inhibition [3] 1% | outcome [5] | outcome [6] | outcome [7] | outcome [8]

Fc1ccc2nc(-c3ccc(-c4cccc(CN5CCC(CCN6CCCCC6)CC5)c4)cc3)[nH]c2c1
inactive: inhibition [3] 5% | outcome [5] | outcome [6] | outcome [7] | outcome [8]
active: growth inhibition [1] 100% | inhibition [2] 96% | growth inhibition [4] 101%

Nc1nc(N)c2c(ccc3c2ccn3CCCC2CCCNC2)n1 (stereo unspecified)
inactive: inhibition [3] -4% | outcome [5] | outcome [6] | outcome [7] | outcome [8]
active: growth inhibition [1] 55% | inhibition [2] 67% | growth inhibition [4] 98%

Cc1cccc(CCNC(=O)c2cc(Br)cc(N3CCN(c4ccncc4)CC3)c2)c1
active: growth inhibition [1] 53% | growth inhibition [4] 96%
inactive: inhibition [2] 48% | inhibition [3] 0% | outcome [5] | outcome [6] | outcome [7] | outcome [8]

CC(C)(C)OC(=O)NCC(=O)N(Cc1ccccc1)Cc1ccccc1
inactive: inhibition [2] -10% | inhibition [3] 2% | outcome [5] | outcome [6] | outcome [7] | outcome [8]
active: growth inhibition [1] 93% | growth inhibition [4] 97%

CCC(C)CN1C(=O)C(c2ccccc2)(c2ccccc2)N=C1N (stereo unspecified)
inactive: inhibition [2] 11% | inhibition [3] 4% | outcome [5] | outcome [6] | outcome [7] | outcome [8]
active: growth inhibition [1] 79% | growth inhibition [4] 98%

Cc1cc(F)ccc1-c1nc(N(C)CCN(C)C(=O)N(C)c2ccccc2)nc2c1ccc(=O)n2-c1c(F)cccc1F
inactive: inhibition [2] -1% | inhibition [3] 2% | outcome [5] | outcome [6] | outcome [7] | outcome [8]
active: growth inhibition [1] 77% | growth inhibition [4] 87%

O=[N+]([O-])c1cc(C(c2ccc(O)c([N+](=O)[O-])c2)C(Cl)(Cl)Cl)ccc1O
active: growth inhibition [1] 98% | growth inhibition [4] 93%
inactive: inhibition [2] 2% | inhibition [3] 3% | outcome [5] | outcome [6] | outcome [7] | outcome [8]

Cc1cc(N[C@@H](CC(C)C)C(=O)NCc2cccc(F)c2)nc(Nc2ccccc2)n1
inactive: inhibition [2] -5% | inhibition [3] 2% | outcome [5] | outcome [6] | outcome [7] | outcome [8]
active: growth inhibition [1] 76% | growth inhibition [4] 100%

Cc1[nH]c(C)c(-c2ccc(-c3ccc(F)cc3)cc2)c(=O)c1Cl
inactive: inhibition [3] -2% | outcome [5] | outcome [6] | outcome [7] | outcome [8]
active: growth inhibition [1] 96% | growth inhibition [4] 96%

CS(=O)(=O)CCNC(=O)c1ccc(-c2cc3c(Nc4ccc5c(cnn5Cc5ccccc5)c4)ncnc3cn2)o1
inactive: growth inhibition [1] 46% | inhibition [2] 6% | inhibition [3] -1% | outcome [5] | outcome [6] | outcome [7] | outcome [8]
active: growth inhibition [4] 97%

c1ccc2c(CNCCCN3CCN(CCCNCc4c5ccccc5cc5ccccc45)CC3)c3ccccc3cc2c1
inactive: inhibition [3] 0% | outcome [5] | outcome [6] | outcome [7] | outcome [8]
active: growth inhibition [1] 100% | growth inhibition [4] 101%

CCc1nc(N)nc(N)c1-c1ccc2c(c1)CCCC2
active: growth inhibition [4] 95%
inactive: growth inhibition [1] -5% | inhibition [3] -5% | outcome [5] | outcome [6] | outcome [7] | outcome [8]

CCCCN(CCCC)CCCN(CCCN(CCCC)CCCC)c1cc(C)nc(Nc2ccc(Cl)cc2)n1
inactive: inhibition [3] 0% | outcome [5] | outcome [6] | outcome [7] | outcome [8]
active: growth inhibition [1] 99% | growth inhibition [4] 101%

Cc1cccc(-c2cccc(CNc3nc(NCCc4ccc(O)cc4)nc(N4CCNCC4)n3)c2)c1
active: inhibition [2] 50% | growth inhibition [4] 84%
inactive: growth inhibition [1] -3% | inhibition [3] 0% | outcome [5] | outcome [6] | outcome [7] | outcome [8]
